A selection follows.
aSyn 5UTR act = Activators via SNCA 5'UTR binding, MLPCN; hit rate 7.1% among 300,000; alpha-synuclein 5'UTR reporter, activators screen; AID 1814; activity score, % (tested at 7.5 µM), hits read low; in the data active means activity score below about -60%
Each line names hits and unclear results; the compound was inactive in the other large screens.

COc1ccc(OCc2cc(C(=O)N3C[C@@H](C)O[C@@H](C)C3)no2)c(Cl)c1	aSyn 5UTR act -67
Cn1nc(C(F)(F)F)cc1-c1ccc(S(N)(=O)=O)s1	aSyn 5UTR act -122.8
O=C(Nc1ccccc1F)Nc1ccccc1F	aSyn 5UTR act -238.8
CCOc1ccc2c(c1)OC(c1ccc(OC)cc1)(C(F)(F)F)NC2=O (stereo not drawn)	none
CC(=O)n1cc(N(C(=O)CCl)c2ccccc2)c2ccccc21	none
COc1ccc(C(C#N)N2N=C(c3ccccc3)CC2c2ccccc2)cc1OC (stereo not drawn)	aSyn 5UTR act -182
N/C(=N\OC(=O)c1ccc2ccccc2c1)c1cccc([N+](=O)[O-])c1	aSyn 5UTR act -67
Cc1ccc2nc(Cl)c(-c3ccccc3)cc2c1	none
Cc1ccc2nc(SCc3nc4ccccc4c(=O)[nH]3)[nH]c2c1	aSyn 5UTR act -140
O=C(Nc1ccc(F)cc1F)c1noc2c1CCC2	aSyn 5UTR act -169
COc1cccc2cc(C(=O)OCC(=O)NCc3ccc4c(c3)OCO4)c(=O)oc12	aSyn 5UTR act -92
O=C1c2ccccc2NC(c2ccccc2Cl)N1N=C1CCCCCC1 (stereo not drawn)	aSyn 5UTR act -178.7
CC(=O)Nc1cccc(NC(=O)c2cc(-c3cccnc3)nc3ccc(Br)cc23)c1	aSyn 5UTR act -62
C(=C\c1nc(-c2ccccc2)no1)/c1ccccc1	aSyn 5UTR act -154.1
COc1ccc(-c2nc(N/N=C(\C)c3ccc(O)cc3)c3ccccc3n2)cc1	aSyn 5UTR act -92
O=C(c1ccccn1)c1cc2ccccc2n1S(=O)(=O)c1ccccc1	aSyn 5UTR act -91.2
O=C(Nc1cccc(-c2nc3ccccc3s2)c1)c1cc(-n2cnnc2)ccc1Cl	aSyn 5UTR act -85
Nc1ncn([C@H]2C[C@H](O)[C@@H](CO)O2)c(=O)n1	aSyn 5UTR act -925
O=C(/C=C/c1cccs1)c1ccc(Br)cc1	aSyn 5UTR act -95.8
COCc1nnc(NC(=O)c2cccc(NC(=O)C(C)C)c2)s1	aSyn 5UTR act -73
Cc1ccc(Nc2ncc3c(n2)CC(C)(C)CC3=O)cc1	aSyn 5UTR act -88
Cc1ccc2nc(SCC(=O)N3CCCC3)[nH]c2c1	aSyn 5UTR act -129
COc1cc(C(=O)Nc2nc3ccccc3[nH]2)ccc1OC(F)F	aSyn 5UTR act -233
COc1ccc2nc3oc(C(=O)N4CCCCC4)cc3cc2c1	aSyn 5UTR act -192
COc1ccc(/C=N/Nc2nc3ccccc3s2)cc1O	none
COc1ccc(Cl)cc1C(=O)Nc1cccnc1Cl	aSyn 5UTR act -78
COc1cccc(C(=O)Nc2ccc(C)cc2)c1	aSyn 5UTR act -127
COc1cc(OC)c(NC2=CC(=O)C(=O)c3ccccc32)cc1Cl	none
COc1cc(/C=N\Nc2nc3ccccc3o2)cc(OC)c1OC	aSyn 5UTR act -186
COc1ccc(C(=O)NC(=S)NNC(=O)c2ccc3ccccc3n2)cc1	none
CCOC(=O)c1c(NC2OC(=O)c3c2ccc(OC)c3OC)sc(C(=O)OC(C)(C)C)c1C (stereo not drawn)	aSyn 5UTR act -80
Cc1[nH]c2ccccc2c1C(=O)CN1C(=O)NC2(CC(C)CC(C)(C)C2)C1=O (stereo not drawn)	none
CN(C)/C=N/c1ncn(-c2ncc(C(F)(F)F)cc2Cl)n1	aSyn 5UTR act -85
O=C(Nc1nc(-c2cccs2)cs1)C1=COCCO1	aSyn 5UTR act -173
CCOC(=O)/C(C#N)=C/c1c(N2CCN(c3ccccc3)CC2)nc2ccccn2c1=O	aSyn 5UTR act -62
CC(C)(C)c1ccc(C(=O)NCc2ccccc2)cc1	aSyn 5UTR act -88
CCc1nonc1NC(=O)c1oc2cc(C)c(C)cc2c1C	aSyn 5UTR act -126.8
O=C(O)Cc1sc(Nc2ccccc2)nc1-c1ccc(Cl)cc1	aSyn 5UTR act -149
CSc1nsc(SCC(=O)Nc2nc3ccc(C)cc3s2)n1	aSyn 5UTR act -84
Cc1cc(C)c2nc(NCCCNC(=S)NCCCN(C)C)c(C#N)cc2c1	none
CC(C)c1ccc(-c2nnn(CCC(=O)O)n2)cc1	none
Cc1cc(C(=O)N/N=C/c2c[nH]c3ccccc23)c(C)o1	aSyn 5UTR act -81
COC(=O)c1ccc(-c2nc(-c3ccc(Br)o3)no2)cc1	aSyn 5UTR act -108
CSc1ccccc1NC(=O)c1cc(C(C)C)on1	aSyn 5UTR act -143
C#CCN1C(=O)S/C(=C\c2ccc(-c3ccc(Cl)c(C(=O)O)c3)o2)C1=O	aSyn 5UTR act -93
O=C(Nc1ccccc1)OCCOc1ccccc1Br	aSyn 5UTR act -125
Cc1ccccc1OCc1nc(-c2ccc(NC(=O)c3ccc4c(c3)OCO4)cc2)no1	aSyn 5UTR act -108.6
COc1ccc(-c2nnc(SCC(=O)N3CCCC3)o2)cc1	aSyn 5UTR act -107
CCOC(=O)c1ccc(NC(=O)c2ccc3c(c2)OCO3)cc1	aSyn 5UTR act -117.8
COc1ccc2cc(C(=O)N(C)Cc3ccccc3)[nH]c2c1	aSyn 5UTR act -86
COc1ccc(OC)c(NC(=O)/C=C/c2ccccc2[N+](=O)[O-])c1	aSyn 5UTR act -84
COc1cccc2cc(C(=O)NCc3ccco3)c(=Nc3ccc(C(=O)O)cc3)oc12	aSyn 5UTR act -90
CCc1cccc(NC(=S)N2CCC(c3ccccc3)C2)c1 (stereo not drawn)	aSyn 5UTR act -88
COc1ccc(O)c(/C=N/Nc2nc3ccccc3[nH]2)c1	aSyn 5UTR act -81.2
CCOc1ccc(-c2cc(C(=O)NCCCn3ccnc3)c3cc(Br)ccc3n2)cc1	none
Clc1ccc2oc(-c3ccccn3)nc2c1	aSyn 5UTR act -147
O=C(CSc1ccccn1)c1ccc2c(c1)OCO2	aSyn 5UTR act -149
Cc1cc2nc(-c3cccnc3SCC(=O)NC3CC3)[nH]c2cc1C	aSyn 5UTR act -115
N/C(=N\OC(=O)c1ccccc1Cl)c1cccc([N+](=O)[O-])c1	aSyn 5UTR act -67
CC1CCN(C(=O)COC(=O)c2ccc3c(c2)OCO3)CC1	aSyn 5UTR act -118.4
C/C(CC(=O)Nc1ccc(OCc2ccccc2)cc1)=N\NC(=O)C(=O)Nc1ccc(C)c(Cl)c1	aSyn 5UTR act -69.3
Cc1ccc2oc3nc(C)c(C(=O)O)cc3c(=O)c2c1	aSyn 5UTR act -102.6
COc1ccc(-c2nn(-c3ccccc3)cc2/C=N/NC(=O)c2cccc(S(=O)(=O)Nc3ccccc3Cl)c2)cc1	aSyn 5UTR act -77
Cc1cccc(C(=O)Nc2cccc(OC(=O)c3cccc(C)c3)c2)c1	aSyn 5UTR act -115
Nc1nc2ccccc2cc1-c1cccs1	aSyn 5UTR act -121
COc1ccc(C(=O)C(CCC(CNC(C)(C)C)C(=O)c2ccc(OC)cc2)CNC(C)(C)C)cc1 (stereo not drawn)	none
O=C(/C=C/c1ccco1)Nc1ccc(N2CCCC2)cc1	aSyn 5UTR act -207
Cc1ccn2cc(C34CC5CC(CC(C5)C3)C4)nc2c1	aSyn 5UTR act -83
Clc1ccc(-c2cn3cccnc3n2)cc1Cl	aSyn 5UTR act -193.3
CC(C)c1ccc(CNc2ncccn2)cc1	aSyn 5UTR act -128
Cc1ccc(NC(=O)OCc2cccs2)cc1	aSyn 5UTR act -190.6
Cc1ccc(OCc2cc(C(=O)N3CCN(C4CCCCC4)CC3)no2)cc1C	aSyn 5UTR act -62
O=C(Nc1cccc2ccccc12)OCc1cncs1	aSyn 5UTR act -62
CCSc1nnc(NC(=O)c2ccc(C)o2)s1	aSyn 5UTR act -72.1
Cc1cc2nc(-c3cccnc3SCC(=O)NCc3ccco3)[nH]c2cc1C	aSyn 5UTR act -145
CC(=O)c1sc(NC(=O)c2ccc(C(C)(C)C)cc2)nc1C	aSyn 5UTR act -107
COC(=O)CCC(=O)Oc1ccc(OC(=O)CCC(=O)OC)cc1	aSyn 5UTR act -62
O=C(Nc1ccc2c(c1)OCO2)C1CCCCC1	aSyn 5UTR act -92
Cc1nc2ccc(C(=O)c3ccccc3)cc2[nH]1	aSyn 5UTR act -95
Clc1cccc(/C=N/Nc2ncnc3ccccc23)c1	aSyn 5UTR act -197.9
O=C(Nc1nnc(-c2ccc(Cl)s2)o1)C1CCCCC1	aSyn 5UTR act -62.6

Screens (PubChem)
